Test results reported in PubChem BioAssay (NCI).
About 83,000 compounds went through this panel and 20% of them were active in at least one assay; those are over-represented in the sample as a whole.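 Values shown are percent growth following 48 h exposure of cells in 96-well plates to a single concentration of compound; below 10 was considered active.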 A number with no mark means an inactive call. Calls of active or inactive are those of the source.

Columns and labels:
Assay in all cases: NCI-60 one-dose screen, 48 h (100 = growth as untreated, 0 = no growth, -100 = all killed)
Conditions in all cases: 10 µM unless noted
HCT-15 colon = system: HCT-15 colon
HT29 colon = system: HT29 colon
SNB-75 CNS = system: SNB-75 CNS
SNB-19 CNS = system: SNB-19 CNS
U251 CNS = system: U251 CNS
PC-3 prostate = system: PC-3 prostate
SK-MEL-5 melanoma = system: SK-MEL-5 melanoma
UACC-62 melanoma = system: UACC-62 melanoma
LOX IMVI melanoma = system: LOX IMVI melanoma
SK-MEL-28 melanoma = system: SK-MEL-28 melanoma
SK-MEL-2 melanoma = system: SK-MEL-2 melanoma
EKVX NSCLC = system: EKVX NSCLC
SN12C renal = system: SN12C renal
UO-31 renal = system: UO-31 renal
TK-10 renal = system: TK-10 renal
ACHN renal = system: ACHN renal
CAKI-1 renal = system: CAKI-1 renal
A498 renal = system: A498 renal
CCRF-CEM leukemia = system: CCRF-CEM leukemia
MOLT-4 leukemia = system: MOLT-4 leukemia

Compound | growth (HCT-15 colon) | growth (HT29 colon) | growth (SNB-75 CNS) | growth (SNB-19 CNS) [%] | growth (U251 CNS) | growth (PC-3 prostate) | growth (SK-MEL-5 melanoma) | growth (UACC-62 melanoma) | growth (LOX IMVI melanoma) | growth (SK-MEL-28 melanoma) | growth (SK-MEL-2 melanoma) | growth (EKVX NSCLC) [%] | growth (SN12C renal) | growth (UO-31 renal) | growth (TK-10 renal) | growth (ACHN renal) | growth (CAKI-1 renal) | growth (A498 renal) | growth (CCRF-CEM leukemia) | growth (MOLT-4 leukemia)
O=C1/C(=C/c2ccc(Cl)cc2)COc2ccc(O)c(O)c21 | -1.01% (active) | 15.5% | 18.2% | 24.9 | -57% (active) | -6% (active) | 56% | 4.2% (active) | -84.8% (active) | 60.2% | 69.9% | 51.7 | -51.5% (active) | -98.5% (active) | 16.7% | -66.3% (active) | -13.8% (active) | 114% | 4.29% (active) | 3.43% (active)
COc1ccc(-c2nc(/C=C3\SC(=NCc4ccccc4)NC3=O)c3ccccn23)cc1 | 0.0387% (active) | -70.4% (active) | -46.8% (active) | 16 | -43.6% (active) | 13.7% | -78.4% (active) | -49.7% (active) | -76.4% (active) | -43.9% (active) | -31.6% (active) | 58 | -19.7% (active) | -47.2% (active) | -52.4% (active) | -28.3% (active) | 3.18% (active) | -7.6% (active) | 16.2% | 11.1%
CN1C(=O)N(C)C2Nn3c(s/c(=C\c4ccc(C(F)(F)F)cc4)c3=O)=NC21 (stereo not given) | 93.9% | 109% | 82.2% | 95.2 | 93.2% | 104% | 99.5% | 89.7% | 95.7% | 103% | 115% | 100 | 100% | 82.3% | 106% | 105% | 82.7% | 109% | 101% | 106%
O=C(/C=C/c1cn(-c2ccccc2)nc1-c1ccc([N+](=O)[O-])cc1)c1ccc(Cl)cc1 | 46.8% | 52.5% | -5.08% (active) | 52.8 | 9.68% (active) | 58.8% | 71.5% | 58.9% | 37.8% | 56.7% | 96.2% | 60.7 | 50.5% | 41.2% | 14.1% | 52.3% | 31.9% | 78.5% | 38% | 38%
O=C1Nc2ccc(Br)cc2/C1=N/c1n[nH]c(=S)s1 | 99.1% | 104% | 74.5% | 101 | 96.2% | 95% | 97.6% | 93.2% | 90.3% | 114% | 105% | 100 | 96.6% | 86.4% | 104% | 96.3% | 74.6% | 92.4% | 104% | 100%
COc1ccc(C(=O)Nc2cccc(C3CC(=O)c4c(cc(OC)c(OC)c4OC)O3)c2)cc1 (stereo not given) | 13.3% | 6.28% (active) | -11.4% (active) | 18.3 | 9.47% (active) | 20.4% | 9.7% (active) | 25.5% | 26.1% | 56.3% | -11.9% (active) | 45 | 31.2% | 33.7% | 40.3% | 40.8% | 33.3% | -2.96% (active) | 9.44% (active) | 14.3%
CCOC(=O)C(=Cc1cccc(Cl)c1)C(=O)OCC | -51.1% (active) | -62.5% (active) | 35.3% | 51.5 | 26.6% | 25.2% | 53.5% | -9.18% (active) | -65.1% (active) | -39% (active) | 25.3% | 78.7 | 33.3% | -56.2% (active) | 3.56% (active) | -72.9% (active) | 61.5% | 112% | -1.23% (active) | 13.4%
CN1CCN(Cc2ccc3c(NNC(=O)c4ccccc4)nc4cc(F)ccc4n23)CC1 | 33.8% | 30.7% | 48.8% | 27.4 | 12.2% | 39.9% | -26.8% (active) | 4.48% (active) | 7.25% (active) | 34.9% | 57.7% | 21.5 | 17.2% | 7.31% (active) | 30% | 11.5% | 11.8% | -7.93% (active) | 12.2% | 12%
